Activity calls are given as the source filed them. Rule for the calls: active = hit-call score of the fitted dose curve at least 0.9, where 1 is the maximum; inactive = score below 0.9.
How the values were obtained:
[1] = ATG_E_Box_CIS: Attagene CIS-FACTORIAL HepG2 Assay for human Enhancer Box (E-box) (AID 2282936); conditions: HepG2 E-box cis-reporter transcription, actives raise or lower the signal
Procedure, shortened: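 HepG2 cells transiently transfected with multiplexed cis-element reporter units sensing endogenous transcription factor activity; 24 h compound exposure. Reporter mRNA measured by RT-PCR, 6-FAM primer extension, HpaI digestion and capillary electrophoresis; bidirectional fit versus DMSO.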

[2] = ATG_M_61_CIS: Attagene CIS-FACTORIAL HepG2 Assay for M61 Transcription Factor (Internal Marker) (AID 2282937); conditions: HepG2 Attagene CIS-FACTORIAL M61 internal marker reporter; actives raise or lower the signal
Procedure, shortened: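 HepG2 cells transiently transfected with multiplexed cis-promoter reporter units reporting endogenous transcription factor activity, measured 24 h after dosing. Reporter mRNA quantified by RT-PCR and capillary electrophoresis; bidirectional fit against DMSO baseline.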

[3] = ATG_EGR_CIS: Attagene CIS-FACTORIAL HepG2 Assay for human Early Growth Response 1 (EGR1) (AID 2282938); conditions: HepG2 Attagene CIS-FACTORIAL EGR reporter mRNA; actives raise or lower the signal
Procedure, shortened: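 HepG2 cells transiently transfected with cis-element-driven multiplexed reporter units, dosed for 24 h. EGR1-element reporter mRNA quantified by RT-PCR, 6-FAM labelling, HpaI digestion and capillary electrophoresis; bidirectional fit versus DMSO.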

[4] = ATG_M_19_CIS: Attagene CIS-FACTORIAL HepG2 Assay for M19 Transcription Factor (Internal Marker) (AID 2282939); conditions: HepG2 Attagene CIS-FACTORIAL M19 internal marker reporter; actives raise or lower the signal
Procedure, shortened: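 Transfect HepG2 with MRTU reporter library → dose chemical, 24 h → isolate total RNA, reverse-transcribe with oligo(dT) → PCR, 6-FAM label, HpaI cut (2 h, 37 C) → capillary electrophoresis. Bidirectional fit vs DMSO.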

[5] = ATG_ERE_CIS: Attagene CIS-FACTORIAL HepG2 Assay for Estrogen Response Element (ERE) (AID 2282940); conditions: HepG2 ERE cis-reporter, Attagene RNA transcript; actives raise or lower the signal
Procedure, shortened: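 Transient MRTU transfection of human HepG2; cis-element promoters; 24 h dosing; total RNA → RT (oligo dT) → PCR → 6-FAM primer extension → HpaI digest → CE fluorescence. Bidirectional fit, DMSO baseline.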

[6] = ATG_Ets_CIS: Attagene CIS-FACTORIAL HepG2 Assay for human Erythroblast Transformation Specific (ETS) (AID 2282941); conditions: HepG2 ETS cis-reporter transcription, actives raise or lower the signal
Procedure, shortened: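 After transient cis-reporter transfection, HepG2 cells receive test chemical for 24 h. Reporter mRNA levels, measured by RT-PCR and capillary electrophoresis fluorescence, are analysed bidirectionally relative to the DMSO baseline.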

[7] = molecular target: Hepatocyte nuclear factor 3-beta (Homo sapiens) (UniProt Q9Y261); assay: ATG_FoxA2_CIS: Attagene CIS-FACTORIAL HepG2 Assay for human Forkhead box A2 (FOXA2) (AID 2282942); conditions: HepG2 cis-reporter transcription factor activity, 24 h; actives raise or lower the signal
Procedure, shortened: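 HepG2 transiently transfected with a multiplexed cis-promoter reporter library read endogenous FOXA2 activity. After 24 h compound exposure, reporter mRNA was quantified by RT-PCR, HpaI digestion and capillary electrophoresis. Bidirectional fit against DMSO.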

[8] = ATG_FoxO_CIS: Attagene CIS-FACTORIAL HepG2 Assay for human Forkhead box O (FoxO) (AID 2282943); conditions: HepG2 Attagene cis-reporter, FoxO element, mRNA; actives raise or lower the signal
Procedure, shortened: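 HepG2 cells transiently transfected with cis-promoter-driven multiple reporter transcription units; 24 h after chemical dosing, reporter mRNA quantified by RT-PCR, fluorescent primer extension, HpaI digestion and capillary electrophoresis. Bidirectional fitting versus DMSO baseline.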

[9] = ATG_GATA_CIS: Attagene CIS-FACTORIAL HepG2 Assay for human GATA Binding Protein (AID 2282944); conditions: HepG2 GATA cis-element reporter, Attagene multiplex mRNA; actives raise or lower the signal
Procedure, shortened: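 Transient MRTU transfection, HepG2, 24 h compound exposure. Total RNA → oligo(dT) RT → PCR → 6-FAM primer extension → HpaI cut → CE. Bidirectional fit vs DMSO.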

[10] = ATG_GLI_CIS: Attagene CIS-FACTORIAL HepG2 Assay for human Zinc Finger Protein GLI1 (AID 2282945); conditions: HepG2, Attagene cis-factorial reporter mRNA, GLI element; actives raise or lower the signal
Procedure, shortened: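 HepG2 cells transiently transfected with cis-promoter multiplexed reporter units report endogenous transcription factor activity. After 24 h chemical exposure, reporter mRNA was quantified by RT-PCR, 6-FAM labelling, HpaI digestion and capillary electrophoresis, with bidirectional fitting against DMSO.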

[11] = molecular target: Bile acid receptor (Homo sapiens) (UniProt Q96RI1); assay: ATG_IR1_CIS: Attagene CIS-FACTORIAL HepG2 Assay for human Nuclear Receptor Subfamily 1 Group H Member 4 (NR1H4), IR1 submotif (AID 2282946); conditions: IR1 reporter transcription, actives raise or lower the signal
Procedure, shortened: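 Transient MRTU transfection, HepG2; 24 h dosing; RNA → RT-PCR → 6-FAM primer extension → HpaI digest → capillary electrophoresis fluorescence. Gain/loss of signal fitted relative to DMSO.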

[12] = ATG_GRE_CIS: Attagene CIS-FACTORIAL HepG2 Assay for human Glucocorticoid Response Elements (GRE) (AID 2282947); conditions: HepG2 GRE cis-reporter, Attagene multiplex mRNA; actives raise or lower the signal
Procedure, shortened: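 HepG2 cells transiently transfected with multiple cis-promoter reporter units measure endogenous TF activity; 24 h compound exposure. Reporter mRNA quantified by RT-PCR, FAM labelling, HpaI digestion and capillary electrophoresis; bidirectional fit vs DMSO baseline.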

[13] = ATG_ISRE_CIS: Attagene CIS-FACTORIAL HepG2 Assay for human Interferon Regulatory Factor 1 (IRF1) binding to an Interferon-Stimulated Response Element (ISRE) (AID 2282948); conditions: HepG2 ISRE cis-reporter (Attagene), mRNA transcription readout; actives raise or lower the signal
Procedure, shortened: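 Quantitation relies on labelled RT-PCR fragments separated by capillary electrophoresis. Human HepG2 cells bearing cis-promoter reporter constructs were treated 24 h; DMSO served as baseline for bidirectional fitting.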

[14] = ATG_M_32_CIS: Attagene CIS-FACTORIAL HepG2 Assay for M32 Transcription Factor (Internal Marker) (AID 2282949); conditions: HepG2 Attagene cis-factorial M32 reporter, mRNA; actives raise or lower the signal;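 note: background control marker of the multiplexed CIS panel rather than a real target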
Procedure, shortened: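 Internal background marker read-out: RT-PCR/capillary electrophoresis fluorescence of reporter transcripts from transiently transfected HepG2 cells after 24 h chemical exposure. Activity fitted bidirectionally relative to DMSO negative control.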

[15] = ATG_M_06_CIS: Attagene CIS-FACTORIAL HepG2 Assay for M06 Transcription Factor (Internal Marker) (AID 2282950); conditions: HepG2 Attagene CIS-FACTORIAL M06 internal marker reporter; actives raise or lower the signal
Procedure, shortened: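 Read-out is fluorescence of labelled reporter cDNA fragments resolved by capillary electrophoresis after RT-PCR. Cells: HepG2 carrying transfected cis-promoter reporter units, treated 24 h. Gain or loss of signal fitted relative to DMSO.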

[16] = molecular target: Hypoxia-inducible factor 1-alpha (Homo sapiens) (UniProt Q16665); assay: ATG_HIF1a_CIS: Attagene CIS-FACTORIAL HepG2 Assay for human Hypoxia Inducible Factor 1 (HIF1A) (AID 2282951); conditions: HepG2 Attagene cis-factorial HIF1a reporter transcription; actives raise or lower the signal
Procedure, shortened: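 HepG2 cells transiently transfected with multiple cis-regulated reporter transcription units measure endogenous transcription factor activity. After 24 h exposure, reporter mRNA is quantified by RT-PCR with 6-FAM labelling, HpaI digestion and capillary electrophoresis. Bidirectional fitting against DMSO.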

[17] = molecular target: Hepatocyte nuclear factor 6 (Homo sapiens) (UniProt Q9UBC0); assay: ATG_HNF6_CIS: Attagene CIS-FACTORIAL HepG2 Assay for human Hepatocyte Nuclear Factor 6 (HNF6) (AID 2282952); conditions: HepG2 Attagene cis-factorial HNF6 reporter transcription; actives raise or lower the signal
Procedure, shortened: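 HepG2 cells transiently transfected with cis-element-driven multiplexed reporter units measuring endogenous transcription factor activity. After 24 h exposure, reporter mRNA quantified by RT-PCR, FAM-labelled fragments and capillary electrophoresis; bidirectional fitting versus DMSO.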

[18] = molecular target: Heat shock factor protein 1 (Homo sapiens) (UniProt Q00613); assay: ATG_HSE_CIS: Attagene CIS-FACTORIAL HepG2 Assay for human Heat Shock Transcription Factor 1 (HSE) (AID 2282953); conditions: HepG2 HSE cis-reporter, Attagene RNA transcription; actives raise or lower the signal
Procedure, shortened: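 HepG2, transient MRTU transfection, cis-promoter reporters (endogenous TF activity). 24 h compound. RNA → oligo(dT) RT → PCR → 6-FAM primer extension → HpaI cut → CE. Bidirectional fit vs DMSO.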

[19] = ATG_MRE_CIS: Attagene CIS-FACTORIAL HepG2 Assay for human Metal Responsive Element (MRE) (AID 2282954); conditions: HepG2 MRE cis-reporter transcription, Attagene multiplex; actives raise or lower the signal
Procedure, shortened: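 HepG2 cells transiently transfected with multiple cis-element reporter units measure endogenous MTF1-driven transcription. After 24 h compound exposure, reporter mRNA is quantified by RT-PCR with 6-FAM labelling, HpaI digestion and capillary electrophoresis; bidirectional fits versus DMSO.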

[20] = ATG_PBREM_CIS: Attagene CIS-FACTORIAL HepG2 Assay for human Phenobarbital-responsive Enhancer Module (PBREM) (AID 2282955); conditions: HepG2 PBREM cis-reporter, Attagene multiplexed transcription; actives raise or lower the signal
Procedure, shortened: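 HepG2 cells transiently transfected with multiple cis-regulated reporter units measure endogenous transcription factor activity; 24 h compound exposure. Reporter mRNA quantified by RT-PCR, fluorescent labelling, HpaI digestion and capillary electrophoresis; bidirectional fit versus DMSO.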

Measured: AC50

Hepatocyte nuclear factor 6 (Homo sapiens), sequence (Q9UBC0 whole entry, looked up, the tested form may be a part): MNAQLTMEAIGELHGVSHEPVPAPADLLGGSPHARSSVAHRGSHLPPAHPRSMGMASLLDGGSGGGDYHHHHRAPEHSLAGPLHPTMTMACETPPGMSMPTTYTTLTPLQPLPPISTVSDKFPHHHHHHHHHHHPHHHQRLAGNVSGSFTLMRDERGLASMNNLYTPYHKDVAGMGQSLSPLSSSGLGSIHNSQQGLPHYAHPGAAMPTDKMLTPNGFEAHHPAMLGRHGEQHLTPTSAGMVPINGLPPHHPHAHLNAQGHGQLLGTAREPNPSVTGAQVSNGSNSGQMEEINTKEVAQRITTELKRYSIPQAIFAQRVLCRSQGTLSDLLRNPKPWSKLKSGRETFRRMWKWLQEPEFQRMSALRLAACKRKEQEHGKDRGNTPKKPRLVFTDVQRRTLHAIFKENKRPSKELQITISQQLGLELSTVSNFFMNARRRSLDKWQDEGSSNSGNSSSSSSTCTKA
Hepatocyte nuclear factor 3-beta (Homo sapiens), sequence (Q9Y261 whole entry, looked up): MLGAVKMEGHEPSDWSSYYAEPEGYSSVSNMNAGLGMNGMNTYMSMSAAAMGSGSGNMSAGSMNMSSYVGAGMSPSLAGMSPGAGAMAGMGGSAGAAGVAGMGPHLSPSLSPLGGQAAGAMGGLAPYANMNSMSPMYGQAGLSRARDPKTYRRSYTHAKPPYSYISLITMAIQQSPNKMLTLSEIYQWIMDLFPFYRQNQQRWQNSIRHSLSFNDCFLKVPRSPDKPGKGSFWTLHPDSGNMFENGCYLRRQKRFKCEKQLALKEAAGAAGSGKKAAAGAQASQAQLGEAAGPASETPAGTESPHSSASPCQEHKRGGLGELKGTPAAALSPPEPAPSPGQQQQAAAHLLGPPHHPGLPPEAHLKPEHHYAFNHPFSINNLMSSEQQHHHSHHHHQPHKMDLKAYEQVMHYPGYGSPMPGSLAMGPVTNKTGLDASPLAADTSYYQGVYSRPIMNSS
Hypoxia-inducible factor 1-alpha (Homo sapiens), sequence (Q16665 whole entry, looked up): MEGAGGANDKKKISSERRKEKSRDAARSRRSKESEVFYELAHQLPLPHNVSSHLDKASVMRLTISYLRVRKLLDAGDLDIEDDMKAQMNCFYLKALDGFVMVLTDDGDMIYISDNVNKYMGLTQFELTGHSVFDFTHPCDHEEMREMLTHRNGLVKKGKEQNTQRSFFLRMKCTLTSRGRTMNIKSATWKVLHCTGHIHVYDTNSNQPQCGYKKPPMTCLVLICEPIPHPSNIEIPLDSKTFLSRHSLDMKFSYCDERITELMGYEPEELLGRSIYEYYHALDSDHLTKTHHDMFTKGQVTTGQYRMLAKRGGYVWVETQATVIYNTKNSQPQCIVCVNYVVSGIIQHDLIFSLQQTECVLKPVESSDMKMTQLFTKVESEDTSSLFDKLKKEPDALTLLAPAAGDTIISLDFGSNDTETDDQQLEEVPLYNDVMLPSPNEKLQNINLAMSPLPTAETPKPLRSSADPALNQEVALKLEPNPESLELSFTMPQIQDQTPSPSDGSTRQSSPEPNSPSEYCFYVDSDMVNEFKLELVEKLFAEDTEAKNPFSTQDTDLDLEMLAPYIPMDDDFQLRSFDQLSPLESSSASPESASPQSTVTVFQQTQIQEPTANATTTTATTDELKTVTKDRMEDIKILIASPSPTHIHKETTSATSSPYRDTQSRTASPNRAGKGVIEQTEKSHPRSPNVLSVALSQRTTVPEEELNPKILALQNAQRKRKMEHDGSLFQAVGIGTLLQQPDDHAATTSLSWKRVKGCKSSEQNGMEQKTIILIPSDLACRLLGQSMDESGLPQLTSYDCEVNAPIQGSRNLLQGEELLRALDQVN
Heat shock factor protein 1 (Homo sapiens), sequence (Q00613 whole entry, looked up): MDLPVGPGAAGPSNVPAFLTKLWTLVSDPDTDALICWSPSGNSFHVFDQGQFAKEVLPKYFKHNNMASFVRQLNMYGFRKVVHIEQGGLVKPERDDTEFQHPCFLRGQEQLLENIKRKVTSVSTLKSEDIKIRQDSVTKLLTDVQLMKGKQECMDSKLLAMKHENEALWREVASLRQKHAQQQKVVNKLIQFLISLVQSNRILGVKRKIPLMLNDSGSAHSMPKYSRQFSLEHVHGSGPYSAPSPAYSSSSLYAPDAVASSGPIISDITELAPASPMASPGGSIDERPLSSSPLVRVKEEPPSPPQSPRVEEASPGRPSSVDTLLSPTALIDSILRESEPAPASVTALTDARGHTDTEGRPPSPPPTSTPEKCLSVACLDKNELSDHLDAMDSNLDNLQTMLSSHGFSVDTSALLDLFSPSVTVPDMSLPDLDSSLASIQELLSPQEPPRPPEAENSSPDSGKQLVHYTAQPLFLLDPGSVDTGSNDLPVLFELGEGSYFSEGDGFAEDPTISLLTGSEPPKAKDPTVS
Bile acid receptor (Homo sapiens), sequence (Q96RI1 whole entry, looked up): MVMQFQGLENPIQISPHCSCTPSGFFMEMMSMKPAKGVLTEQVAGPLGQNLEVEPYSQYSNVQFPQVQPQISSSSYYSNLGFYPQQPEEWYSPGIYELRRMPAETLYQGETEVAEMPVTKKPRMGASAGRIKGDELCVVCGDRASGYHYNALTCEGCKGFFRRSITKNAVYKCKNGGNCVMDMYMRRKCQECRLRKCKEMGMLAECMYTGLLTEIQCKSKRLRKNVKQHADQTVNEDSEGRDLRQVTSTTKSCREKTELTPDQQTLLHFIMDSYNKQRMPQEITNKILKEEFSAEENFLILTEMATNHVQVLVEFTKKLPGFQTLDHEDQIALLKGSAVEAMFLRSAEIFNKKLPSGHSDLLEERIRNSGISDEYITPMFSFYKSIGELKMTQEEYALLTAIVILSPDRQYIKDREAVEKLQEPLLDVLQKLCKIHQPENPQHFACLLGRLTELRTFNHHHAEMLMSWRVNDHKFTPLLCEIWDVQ

CC=CCO
inactive: all assays above

C=CC=CC=CCCCCC
active: [11] 40.4 µM
not listed: [20]
inactive: all other assays above

C[Si](C)(C)O[Si](O)(O)O
not listed: [20]
inactive: all other assays above

O=C1c2cccc(O)c2C(=O)c2c(O)cc(CO)cc21
active: [1] 2.41 µM | [5] 4.22 µM | [16] 24 µM
inactive: all other assays above

CCCCCCCC/C=C\CCCCCCCC(=O)O
active: [11] 32 µM
not listed: [18] | [20]
inactive: all other assays above

CC(C)(C)c1ccc(OC(=O)c2ccccc2O)cc1
active: [5] 7.32 µM
inactive: all other assays above

CCCCNc1ccc(NCCCC)c2c1C(=O)c1ccccc1C2=O
not listed: [18] | [20]
inactive: all other assays above

CCc1c(C(=O)O)c(=O)cnn1-c1ccc(Cl)cc1
active: [5] 28.5 µM
not listed: [20]
inactive: all other assays above

CCCCCCCCO[C@@H]1O[C@H](CO)[C@@H](O)[C@H](O)[C@H]1O
not listed: [19] | [20]
inactive: all other assays above

CCc1nccnc1C
not listed: [17] | [20]
inactive: all other assays above

C1CN(SSN2CCOCC2)CCO1
active: [18] 44.4 µM
not listed: [20]
inactive: all other assays above

CC(C)(C)c1n[nH]c(=O)n(N)c1=O
not listed: [17] | [20]
inactive: all other assays above

C1=CCCC1
active: [16] 48.6 µM
not listed: [20]
inactive: all other assays above

C=C(C)CCO
not listed: [20]
inactive: all other assays above

From PubChem BioAssay (EPA / NIEHS)
